PubChem BioAssay (NCI)
About 83,000 compounds went through this panel and 20% of them were active in at least one assay; those are over-represented in the sample as a whole.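 Cells were grown in 96-well plates and exposed to the test compound at a single concentration for 48 hours; results are reported as percent growth, with values below 10 considered active.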 Active and inactive are the calls of the source.

How the values were obtained:
Test in all cases: NCI-60 one-dose screen, 48 h (100 = growth as untreated, 0 = no growth, -100 = all killed)
Settings in all cases: 10 µM
[1] = system: DU-145 prostate
[2] = system: K-562 leukemia
[3] = system: MALME-3M melanoma
[4] = system: MDA-MB-231 breast
[5] = system: RXF 393 renal
[6] = system: SF-268 CNS
[7] = system: SF-295 CNS
[8] = system: SF-539 CNS
[9] = system: UACC-257 melanoma
[10] = system: M14 melanoma
[11] = system: HCT-15 colon
[12] = system: SNB-75 CNS
[13] = system: SNB-19 CNS
[14] = system: U251 CNS
[15] = system: PC-3 prostate
[16] = system: SK-MEL-5 melanoma
[17] = system: UACC-62 melanoma
[18] = system: LOX IMVI melanoma
[19] = system: SK-MEL-28 melanoma
[20] = system: HT29 colon

Measured: growth

O=C(CSc1nccc(Nc2cccc3ccccc23)n1)c1ccc(Cl)cc1
inactive: [1] 116% | [2] 84.3% | [3] 101% | [4] 79.1% | [5] 106% | [6] 95% | [7] 95% | [8] 94.5% | [9] 109% | [10] 85.8% | [11] 101% | [12] 88% | [13] 89.3% | [14] 96.1% | [15] 83.9% | [16] 98.3% | [17] 70.2% | [18] 77.6% | [19] 106%

CN1C(=O)C2(Nc3cc(Cl)ccc3S2)c2cc(Cl)ccc21 (stereo not given)
inactive: [1] 104% | [2] 75.4% | [3] 113% | [4] 69.3% | [5] 106% | [6] 93.8% | [7] 99.3% | [8] 106% | [9] 101% | [10] 102% | [11] 76.7% | [12] 69.2% | [13] 97.2% | [14] 93.2% | [15] 73.7% | [16] 84.9% | [17] 69.9% | [18] 78.8% | [19] 101%

c1ccc(CSc2ncccc2-c2nnc(SCCN3CCOCC3)o2)cc1
inactive: [1] 112% | [2] 117% | [3] 111% | [4] 114% | [5] 123% | [6] 107% | [7] 106% | [8] 132% | [9] 147% | [11] 105% | [20] 111% | [12] 79.6% | [13] 115% | [15] 111% | [16] 102% | [17] 113% | [18] 108% | [19] 107%

COc1ccc(/C(C#N)=C/c2ccccc2OC)cc1
inactive: [1] 68.1% | [2] 21% | [3] 19.9% | [4] 56.2% | [5] 25.5% | [6] 60.7% | [7] 22.9% | [8] 42.2% | [9] 47.8% | [10] 20.7% | [11] 23.8% | [12] 28.4% | [13] 51.9% | [15] 55.6% | [17] 41.6% | [18] 37.2% | [19] 51.8%
active: [16] 9.12%

CN(C)CCC1(c2ccccc2)CCN(C)C1=O (stereo not given)
inactive: [1] 107% | [2] 95.2% | [3] 94.8% | [4] 114% | [5] 96.1% | [6] 99.9% | [7] 104% | [8] 103% | [9] 104% | [11] 102% | [20] 106% | [12] 95.8% | [13] 105% | [15] 99.7% | [16] 96.1% | [17] 105% | [18] 102% | [19] 103%

CC(=O)OC1C=CC(OC(C)=O)O1 (stereo not given)
inactive: [1] 101% | [2] 91.1% | [3] 89.7% | [4] 97.7% | [5] 112% | [6] 97.4% | [7] 93.5% | [8] 112% | [9] 94% | [11] 95.4% | [20] 91.5% | [12] 95.3% | [13] 104% | [15] 92.7% | [16] 104% | [17] 84.4% | [18] 80.4% | [19] 110%

CCOC(=O)c1cc(C(=O)c2ccc(F)cc2F)n2ccccc12
inactive: [1] 105% | [2] 85.9% | [3] 120% | [4] 79.9% | [5] 99.3% | [6] 85.7% | [7] 94.7% | [8] 95.2% | [9] 93.4% | [11] 79.9% | [20] 77.4% | [12] 83.6% | [13] 84.3% | [14] 79.4% | [15] 75.6% | [16] 92.6% | [17] 86.4% | [18] 90.4% | [19] 115%

CCOC(=O)C1=CSC2=NC3=C(CCC/C3=C\c3ccc(Cl)cc3)C(c3ccc(Cl)cc3)N12 (stereo not given)
inactive: [1] 92.7% | [2] 92.7% | [3] 103% | [4] 94.5% | [5] 78.8% | [6] 90.8% | [7] 104% | [8] 103% | [9] 85.7% | [10] 92.5% | [11] 91.9% | [12] 86.4% | [13] 81.3% | [15] 101% | [16] 84.7% | [17] 82% | [18] 74.9% | [19] 99.5%

COc1ccccc1-n1c(-c2sc(NC(C)=O)nc2C)n[nH]c1=S
inactive: [1] 119% | [2] 101% | [3] 104% | [4] 106% | [5] 107% | [6] 94.9% | [7] 83.2% | [8] 103% | [9] 114% | [11] 94.9% | [20] 104% | [12] 86.4% | [13] 103% | [15] 95.9% | [16] 105% | [17] 98.5% | [18] 97.5%

CC(C)(C)c1ccc(S(=O)(=O)Oc2ccc(NC(=O)C3CCCCC3)cc2)cc1
inactive: [1] 59.2% | [2] 27% | [3] 78.9% | [4] 72% | [5] 65.1% | [6] 70.6% | [7] 22.8% | [8] 73.2% | [10] 60.1% | [11] 36.8% | [20] 44.9% | [12] 80.1% | [13] 49.2% | [14] 43.9% | [15] 22.3% | [16] 26.3% | [17] 31.1% | [18] 48.7% | [19] 66.8%

CCn1c(SCc2ccc(C)cc2)nnc1-c1nn(-c2ccc(Cl)cc2Cl)c(-c2ccc(Cl)cc2)c1C
inactive: [1] 23.4% | [6] 22.8% | [8] 19.8% | [10] 12.3% | [11] 11.6% | [12] 23.3% | [13] 22.1% | [14] 14.4% | [17] 21.2% | [19] 30.3%
active: [2] 8.88% | [3] 7.8% | [4] 5.05% | [5] 8.71% | [7] 9.65% | [20] 2.65% | [15] 5.63% | [16] -92.3% | [18] 7.19%

COc1cc2c3c(n(C4CCN(C)CC4)c(=O)c2cc1OC)-c1cc2c(cc1C3=O)OCO2
active: [8] -55.5% | [17] -25.6% | [18] 8.68%
inactive: [1] 78.4% | [2] 81.2% | [3] 89.5% | [4] 43.6% | [5] 68.2% | [6] 50.5% | [7] 46.7% | [10] 60.9% | [11] 71.5% | [20] 39.7% | [12] 60.1% | [13] 59.6% | [14] 35.5% | [16] 57.7% | [19] 107%

COc1cc2c3c(n([C@@H]4CCOC4)c(=O)c2cc1OC)-c1cc2c(cc1C3=O)OCO2
active: [7] 1.17% | [8] -3.51% | [17] 3.12% | [18] 9.49%
inactive: [1] 24.2% | [2] 55% | [3] 75.6% | [4] 91% | [5] 52.4% | [6] 35% | [10] 16.5% | [11] 60.5% | [20] 42.9% | [12] 38% | [13] 30.1% | [14] 13.4% | [16] 14.2% | [19] 73.2%

Cc1c2c[n+](C(C)C)ccc2c(C)c2c1[nH]c1ccccc12
active: [3] -25.6% | [7] 2.91% | [13] 4.83% | [16] -63.4%
inactive: [1] 36.1% | [2] 23.3% | [4] 35.3% | [5] 60.3% | [6] 15.3% | [8] 20.8% | [10] 30% | [11] 87.7% | [20] 21.5% | [12] 41% | [14] 13.6% | [17] 10.5% | [18] 40.7% | [19] 15.7%

COc1cc2c3c(n(C4CCNCC4)c(=O)c2cc1OC)-c1cc2c(cc1C3=O)OCO2
active: [1] -92.8% | [2] -48.8% | [3] -68.4% | [4] -69.1% | [5] -56.4% | [6] -60% | [7] -70.7% | [8] -65.8% | [10] -76.1% | [11] -73.8% | [20] -58.3% | [12] -61.7% | [13] -54.8% | [14] -64.3% | [16] -89.3% | [17] -76.6% | [18] -73.1% | [19] -5.66%

O=C(O)c1ccc(-n2cc(CNc3ccc(Oc4ccccc4)cc3)c(-c3ccccc3)n2)cc1
inactive: [1] 99.8% | [2] 78.3% | [3] 88.6% | [4] 92% | [5] 86.9% | [6] 90.2% | [7] 72.1% | [8] 90.6% | [10] 97.2% | [11] 72.9% | [20] 102% | [12] 81.6% | [13] 87.7% | [14] 83.3% | [15] 96% | [16] 96.8% | [17] 83.4% | [18] 90.4%

Cc1c2cnccc2c(C)c2c1c1cc(O)ccc1n2C(C)C
active: [3] -17.9% | [4] 9.51% | [5] -39.5% | [6] 9.03% | [8] 7.2% | [10] -19% | [11] 2.12% | [12] 0.198% | [16] -49.3% | [17] -15.7% | [18] -17.2% | [19] 6.18%
inactive: [1] 12.1% | [2] 16.9% | [7] 34.5% | [20] 25% | [13] 18.3% | [14] 17.8%
